In ChEMBL document CHEMBL1201862, “PubChem BioAssay data set” (2004):
Out of some 400,000 compounds screened, about 2,100 (0.53%) were called active. Roughly 14% stayed inconclusive and do not appear here. The rule behind the calls is not given here. What follows is part of a selection rich in actives, with near analogues and random picks from the rest.

Each compound was assayed against Ataxin-2 (Homo sapiens) (UniProt Q99700) (assay: qHTS for Inhibitors of ATXN expression.).
Assay type: functional

Chain of Ataxin-2 (Homo sapiens) (Q99700 whole entry): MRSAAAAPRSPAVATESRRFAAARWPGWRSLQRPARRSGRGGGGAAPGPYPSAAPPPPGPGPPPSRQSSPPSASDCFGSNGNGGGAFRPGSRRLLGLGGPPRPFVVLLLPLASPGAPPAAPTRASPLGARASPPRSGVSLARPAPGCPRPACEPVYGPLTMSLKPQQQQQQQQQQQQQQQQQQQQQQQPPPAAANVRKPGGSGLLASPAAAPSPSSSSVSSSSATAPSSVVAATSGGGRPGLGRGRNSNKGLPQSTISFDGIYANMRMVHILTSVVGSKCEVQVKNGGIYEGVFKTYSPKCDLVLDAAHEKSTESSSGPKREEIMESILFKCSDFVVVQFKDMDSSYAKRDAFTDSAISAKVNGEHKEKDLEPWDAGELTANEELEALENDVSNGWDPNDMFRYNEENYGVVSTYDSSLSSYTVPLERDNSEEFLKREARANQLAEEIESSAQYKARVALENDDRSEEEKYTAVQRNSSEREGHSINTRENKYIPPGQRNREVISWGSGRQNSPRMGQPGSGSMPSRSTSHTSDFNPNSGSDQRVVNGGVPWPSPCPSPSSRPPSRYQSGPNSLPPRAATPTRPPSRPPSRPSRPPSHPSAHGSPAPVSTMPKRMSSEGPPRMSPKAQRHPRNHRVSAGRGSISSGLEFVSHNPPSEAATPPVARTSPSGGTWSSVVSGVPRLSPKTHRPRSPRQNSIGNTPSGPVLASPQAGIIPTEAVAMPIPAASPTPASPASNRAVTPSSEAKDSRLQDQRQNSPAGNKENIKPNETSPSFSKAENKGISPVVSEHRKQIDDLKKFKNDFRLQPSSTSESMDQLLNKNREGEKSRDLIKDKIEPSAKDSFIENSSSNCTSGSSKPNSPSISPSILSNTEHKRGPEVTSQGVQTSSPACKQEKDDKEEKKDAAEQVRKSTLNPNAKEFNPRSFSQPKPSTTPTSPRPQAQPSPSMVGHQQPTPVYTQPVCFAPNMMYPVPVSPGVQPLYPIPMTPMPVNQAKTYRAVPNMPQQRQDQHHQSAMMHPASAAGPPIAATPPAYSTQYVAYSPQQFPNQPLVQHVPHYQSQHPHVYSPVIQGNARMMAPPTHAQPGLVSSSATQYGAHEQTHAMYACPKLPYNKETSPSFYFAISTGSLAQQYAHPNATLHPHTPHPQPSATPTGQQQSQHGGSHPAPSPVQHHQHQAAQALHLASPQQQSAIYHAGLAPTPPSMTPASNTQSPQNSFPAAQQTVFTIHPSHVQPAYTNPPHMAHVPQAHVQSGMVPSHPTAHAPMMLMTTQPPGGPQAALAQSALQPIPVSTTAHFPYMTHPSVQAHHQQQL

Structure (SMILES) | Potency
O=C(NCc1ccc2c(c1)OCO2)c1ccc(Cl)s1 | inactive
CCOc1cccc2sc(N(CCCN(C)C)C(=O)c3ccc(S(=O)(=O)N(C)Cc4ccccc4)cc3)nc12 | 39.8 µM (active)
COc1cccc(C2C3=C(O)CC(C)(C)CC3=NC(C)=C2C(=O)Nc2nc3ccccc3s2)c1OC (configuration not stated) | inactive
COC(=O)c1ccc(NCc2cc(O)ccc2O)cc1O | 39.8 µM (active)
CCCCn1nc(NC(=O)c2cccs2)c2cc3cc(OC)ccc3nc21 | inactive
Cc1cc(C)c(S(=O)(=O)Nc2cc(SCC(=O)O)c(O)c3ccccc23)cc1C | 20 µM (active)
CN1CCN(C(=O)/C=C/c2ccc([N+](=O)[O-])o2)CC1 | 8.91 µM (active)
Cc1ccc(CS(=O)(=O)c2ncc(Cl)c(C(=O)Nc3nc4ccc(C)cc4s3)n2)cc1 | 22.4 µM (active)
CCCCNc1c(N)n(CC(C)C)c(=O)[nH]c1=O | inactive
Cc1c(CCC(=O)O)c(=O)oc2c(C)c3occ(-c4ccc(Br)cc4)c3cc12 | inactive
CN(C)c1ccc(/C=C/c2ccc3ccccc3n2)cc1 | inactive
CCCNC1=C(N(C(C)=O)c2cccc(F)c2)C(=O)c2ccccc2C1=O | 31.6 µM (active)
O=C(c1cc2cc(Cl)ccc2[nH]1)N1CCc2ccccc2C1 | inactive
CCOC(=O)CCc1c(C)c2ccc3c(c2oc1=O)CN(CCCO)CO3 | inactive
O=C(Nc1ccc(Cl)cc1)/C(=C/c1cccc(O)c1)c1nc2ccccc2s1 | 12.6 µM (active)
CC(C)C(Cl)=NOC(=O)Nc1ccc(S(N)(=O)=O)cc1 | 21.2 µM (active)
Cc1csc(Nc2ccc(Cl)cc2)[n+]1-c1ccc(Cl)cc1 | inactive
CC(=O)n1cc(C(C[N+](=O)[O-])SCCN)c2ccccc21 (configuration not stated) | 22.4 µM (active)
Cc1ccc2[nH]c3c(c2c1)SC(C)(C)CC3=O | inactive
O=c1c2ccccc2[nH]c(=S)n1Cc1ccc2c(c1)OCO2 | inactive
O=C1/C(=C\Nn2cnnc2)c2ccccc2C(=O)N1c1ccccc1F | inactive

Structure (SMILES) | Potency
COCCCn1c(=N)c(C(=O)NCc2ccco2)cc2c(=O)n3cccc(C)c3nc21 | inactive
COc1ccccc1CCNC(=O)C(=O)NCC1OCCN1S(=O)(=O)c1ccc([N+](=O)[O-])cc1 (configuration not stated) | inactive
FC(F)(F)c1cnc(NNC(=S)Nc2ccccc2)c(Cl)c1 | inactive
COc1ccc(C(=O)NN=C2CCCC2)cc1 | inactive
Cc1cccc2nc(CSc3nc4nncc-4c(O)n3-c3cccc(Cl)c3)cc(=O)n12 | 35.5 µM (active)
CC(C)C[C@H]1COc2cccc(N3CCN(Cc4ccccc4F)CC3)c2S(=O)(=O)N1 | 12.6 µM (active)
Cc1ccccc1N1C(=O)C(Cc2ccc(F)cc2)S/C1=C(\C#N)C(N)=O (configuration not stated) | inactive
Cc1nc(N/N=C/c2ccc(Br)cc2)cc(N2CCOCC2)n1 | inactive
Cc1ccc(CNC(=O)c2cccc3c2C(=O)c2ccc(N4CCC(C)CC4)cc2S3(=O)=O)cc1 | inactive
CCOCCC(=O)Nc1nnc(CCc2ccccc2)s1 | inactive
COCC(C)NC(=O)c1cc(-c2ccc(O)cc2)on1 (configuration not stated) | inactive
CC(=O)c1c(C)[nH]c(C(=O)OCC(=O)c2ccc3c(c2)NC(=O)CO3)c1C | inactive
COc1ccc(OC)c(/N=C/c2c(O)oc3ccccc3c2=O)c1 | inactive
CCCCN(CCCC)S(=O)(=O)c1ccc(C(=O)Nc2sc3c(c2C(N)=O)CCN(CC)C3)cc1 | inactive
COCCCn1c(=N)c(C(=O)NC2CCCCC2)cc2c(=O)n3cc(C)ccc3nc21 | inactive
Cc1cccn2c(=O)c3cc(C(=O)NCc4cccnc4)c(=N)n(CCCO)c3nc12 | inactive
Oc1nc(-c2ccccc2)nc2sc(-c3ccccc3)cc12 | inactive
CCOC(=O)CCc1c(C)c2cc3c(c(C)c2oc1=O)OCN(CCc1ccccc1OC)C3 | inactive
Cc1nonc1CC(=O)N1CCCC(C(=O)c2ccc(Cl)cc2)C1 (configuration not stated) | inactive
Cc1ccc(N(Cc2cc3ccccc3nc2O)C(=O)c2cccs2)cc1 | inactive
O=C(O)CC1SC(N/N=C/C2CC=CCC2)=NC1=O (configuration not stated) | inactive

Structure (SMILES) | Potency
CN(C)CCCn1c(N)c(C#N)c2nc3ccccc3nc21 | inactive
COc1ccc(/C=N/n2cnc3c4cc(C)ccc4nc-3c2O)cc1CN1CCCC1 | 39.8 µM (active)
Cc1ccc(-c2nnn3c2nc(NCCc2ccc(S(N)(=O)=O)cc2)c2ccccc23)cc1 | inactive
N=c1c2c(-c3ccccc3)c(-c3ccccc3)n(Cc3ccccc3)c2ncn1CCCn1ccnc1 | 35.5 µM (active)
CC1CCCCC1NC(=O)COC(=O)c1c2c(nc3ccccc13)/C(=C\c1ccco1)CC2 (configuration not stated) | inactive
Cc1ccc(CNc2nc(NCC3CC3)nc3ccsc23)c(C)c1 | 39.8 µM (active)
O=c1c2ccccc2nc(/C=C/c2cc(Br)ccc2O)n1CCCO | inactive
Cc1cccc(-n2cc(CNCCc3nc(C)cc(C)n3)c(-c3cccc(F)c3)n2)c1 | 31.6 µM (active)
O=C1c2cccc(NCCCNCCO)c2C(=O)c2cccc(NCCCNCCO)c21 | 15 µM (active)
CCC(=C(c1ccc(OC)cc1)c1ccc(OC)cc1)c1cn(CC(O)CN2CCN(C)CC2)c2ccccc12 (configuration not stated) | 39.8 µM (active)
C[C@@H]1CCCCO[C@H](CN(C)Cc2ccccc2)[C@@H](C)CN([C@H](C)CO)C(=O)c2cc(NS(=O)(=O)c3ccc(Cl)cc3)ccc2O1 | 35.5 µM (active)
NS(=O)(=O)c1ccc(CNC(=O)CNC(=O)Cc2ccccc2)cc1 | inactive
CCOc1cc(CNCCc2ccc(S(N)(=O)=O)cc2)ccc1OCC(=O)NC(C)(C)C | 39.8 µM (active)
Cn1ncc(Oc2ccc([N+](=O)[O-])cc2)c(Cl)c1=O | inactive
CCOC(=O)C1CCN(C(=O)c2ccc(CNS(=O)(=O)c3ccc(OC)cc3)cc2)CC1 | inactive
OC[C@@H]1[C@@H](c2ccc(Cl)cc2)C(c2ccccc2)=NN1c1ccccc1 | inactive
CCOC(=O)c1ccc(NC(=O)CC2Nc3ccccc3NC2=O)cc1 (configuration not stated) | inactive
CC(C)=Cc1c(O)n2ccccc2nc1=O | inactive
CCc1nc2c(OCc3ccc(Cl)cc3Cl)cccn2c1N(C)C(C)=O | 31.6 µM (active)
COc1ccc(N2C(=O)/C(=C\Nn3cnnc3)c3ccccc3C2=O)cc1 | inactive
